Records with an inconclusive call do not appear. A call without a number means that no potency is given here. Calls of active or inactive are those of the source. Calls come from the whole dose curve.

In this assay the target is D(2) dopamine receptor (Homo sapiens) (UniProt P14416). The assay can be described thus: Dopamine D2 receptor (DRD2) small molecule agonists, cell-based qHTS assay (AID 1963594). Note: nearly all actives have a fitted effect of over 35% in size. Conditions: HEK293-DRD2 cAMP HTRF, agonist mode, 30 min; series mostly up to 92.4 µM. The source says: National Center for Advancing Translational Sciences [NCATS]
Sequence of D(2) dopamine receptor (Homo sapiens) (P14416 whole entry, looked up): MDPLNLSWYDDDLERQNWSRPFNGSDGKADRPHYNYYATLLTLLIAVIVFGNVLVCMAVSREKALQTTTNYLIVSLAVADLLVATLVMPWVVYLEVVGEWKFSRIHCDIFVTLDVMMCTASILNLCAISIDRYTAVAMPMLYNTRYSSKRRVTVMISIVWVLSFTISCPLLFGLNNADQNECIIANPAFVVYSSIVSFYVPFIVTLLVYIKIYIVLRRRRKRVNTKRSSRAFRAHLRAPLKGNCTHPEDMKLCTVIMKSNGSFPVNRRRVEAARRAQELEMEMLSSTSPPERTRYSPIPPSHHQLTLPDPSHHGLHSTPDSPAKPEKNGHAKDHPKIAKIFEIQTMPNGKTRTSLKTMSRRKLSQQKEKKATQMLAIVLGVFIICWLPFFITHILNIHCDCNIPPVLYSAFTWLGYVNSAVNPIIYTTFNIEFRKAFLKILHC
Division of Preclinical Innovation [DPI]
U.S. Environmental Protection Agency [EPA]
National Institutes of Environmental Health Sciences [NIEHS]
National Toxicology Program [NTP]
U.S. Food and Drug Administration [FDA]
DRD2 is the D2 subtype of the dopamine receptor, which is coupled to Gi subtype of G protein-coupled receptor. This G protein-coupled receptor inhibits adenylyl cyclase activity. The DRD2-HEK293 cell line stably expressing D2 dopamine receptor can be used for screening agonists and antagonists of interactions between D2 and its ligands. The Hek293-DRD2 cAMP assay is based on HTRF technology. It measures changes of cAMP accumulation in response to Gi coupled GPCR activation or inhibition.
Tox21 Assay Protocol Summary:
DRD2-Hek293 cells were dispensed at 600 cells/3uL/well in 1536-well white plates using a Multidrop Dispenser. After the assay plates were incubated at a 37 C/5% CO2 incubator for 24 h, 1 uL of Ro20-1724 at final concentration of 0.1 mM was transferred to the assay plate by a Flying Reagent Dispenser. Following Ro20-1724 addition, 23 nL of compound dissolved in DMSO, positive controls or DMSO only was added to the assay plates via Wako pintool station. The assay plates were incubated at room temperature for 10 min. Next, 1 uL of NKH477 at 200nM was added into the plates. After the assay plates were incubated at room temperature for an additional 30 min, 2.5 ul/well of cAMP-d2 and 2.5 ul/well of anti-cAMP-cryptate were added respectively into the assay plates using a Flying Reagent Dispenser. The plates were incubated at room temperature for 1 h. The fluorescence intensity in the plates was measured at 340 nm excitation and 665 & 620 nm emission by an Envision plate reader.
In general terms: qHTS replaces the single test concentration by a dilution series.
For the compound `CCCCCOC(=O)c1ccc(O)cc1`, the Potency result is “inactive”.

Consider `CN1CCC(=C2c3ccccc3CCc3cccnc32)CC1`, for which the Potency entry is “inactive”.

For the compound `C=C(C)CS(=O)(=O)O`, the Potency entry is “inactive”.

With `CCCCc1ccc2nc(NC(=O)OC)[nH]c2c1`, the Potency result was “inactive”.

For the compound `c1ccc(CN(Cc2ccccc2)Cc2ccccc2)cc1`, the Potency result was “inactive”.

In the case of `O=C(c1ccccc1)C1CCC1`, the Potency entry was “inactive”.

For the compound `Cc1cc(-c2ccc(N=Nc3cc(S(=O)(=O)O)c4ccccc4c3N)c(C)c2)ccc1N=Nc1cc(S(=O)(=O)O)c2ccccc2c1N`, the Potency result was “inactive”.

As for `NCCCCCCNCCCCCCN`, the Potency result is “inactive”.

In the case of `CC(C)=CC=O`, the Potency entry was “inactive”.

As to `CCCCCCCCCC(C)C=O` (stereo not given), the Potency result was “inactive”.

Consider `CNCC[C@@H](Oc1ccccc1C)c1ccccc1`, for which the Potency result was “inactive”.

On to `OCCN1CCOCC1`, for which the Potency result is “inactive”.

As to `C[C@@H]1CC[C@H]2C(C)(C)[C@H]3C[C@@]12CC[C@@]3(C)O`, the Potency entry is “inactive”.

Consider `CC1=CC(=O)/C(=C(/C)O)C(=O)O1`, for which the Potency entry was “inactive”.

With `O=C(c1ccccc1)c1cc(Cl)ccc1O`, the Potency entry was “inactive”.

For the compound `O=C1CCCCCCCCCCCCCCO1`, the Potency result was “inactive”.

As to `CCCCCCCCCCCCCBr`, the Potency entry was “inactive”.

On to `CCCCCCCCCCCCOCCOS(=O)(=O)O`, for which the Potency result was “inactive”.

`CCCc1ccccc1O`: the Potency result is “inactive”.

On to `COc1cc([C@@H]2c3cc4c(cc3[C@@H](O[C@@H]3O[C@@H]5CO[C@@H](C)O[C@H]5[C@H](O)[C@H]3O)[C@H]3COC(=O)[C@H]23)OCO4)cc(OC)c1O`, for which the Potency result was “inactive”.

For the compound `CC(=O)Oc1cccc(C)c1`, the Potency entry is “inactive”.

In the case of `CC(C)C=O`, the Potency entry is “inactive”.

Consider `CN(C)c1ccncc1`, for which the Potency result was “inactive”.

Consider `Nc1ccc(F)cc1F`, for which the Potency entry is “inactive”.

Take `SCCc1cnccn1`: the Potency entry is “inactive”.

Consider `CCc1ccc(C(c2ccc(CC)cc2)C(Cl)Cl)cc1`, for which the Potency result was “inactive”.

Consider `C=CCN(CC=C)CC=C`, for which the Potency entry was “inactive”.

Take `CCCCCCOc1ccc(O)cc1`: the Potency result was “inactive”.

As to `ClCCOCCOCCCl`, the Potency entry is “inactive”.

As to `C=CC(=O)OCCn1c(=O)n(CCOC(=O)C=C)c(=O)n(CCOC(=O)C=C)c1=O`, the Potency result was “inactive”.

Consider `CCCCNC(=S)NCCCC`, for which the Potency result was “inactive”.

Take `CC1CCCNC1` (stereo not given): the Potency entry was “inactive”.

On to `CC(C)COC(=O)COc1ccc(Cl)cc1Cl`, for which the Potency entry was “inactive”.

For the compound `CC(C)c1ccccc1`, the Potency result is “inactive”.

Take `CCCC(=O)OCC`: the Potency entry is “inactive”.

For `CCCCCOC(=O)COc1cc(N2C(=O)C3=C(CCCC3)C2=O)c(F)cc1Cl`, the Potency result is “inactive”.

Take `c1cc(CCCc2ccncc2)ccn1`: the Potency result is “inactive”.

For `CCOC(=O)C1=NN(c2ccccc2)C(=O)C1`, the Potency result is “inactive”.

For the compound `CCCCCCCCCCCCCC[P+](CCCC)(CCCC)CCCC` (tested in a mixture with another compound), the Potency result is “inactive”.

Consider `CC(C)CO`, for which the Potency result was “inactive”.
